# Measurements: the supplement of paper PMC6555819
# What was measured:
# Experiment in all cases: PBM binding z-score (relative to random genomic background probes); higher = stronger binding; sequences stand for … in GC…GCGATTGACAGCGTAGAATGAAGG
# [1] = system: FXR:RXRa (NR concentration 270 nM, RXRa partner concentration 90 nM)
# Outline: (§1)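 Probes were double-stranded and carried 34-nt variable regions with direct-repeat seeds, single-nucleotide variants, half-site ablations and random human genomic background sequences, printed on custom Agilent 4×180K protein-binding microarrays. Arrays were incubated 1 h with ligand-free nuclear receptor dimers in PBS pH 7.4, 2% milk, 0.02% Triton X-100, 1 mM DTT, 0.2 mg/mL BSA and 0.4 mg/ml salmon testes DNA. Antibodies against each partner (one per run) detected binding, and scanned fluorescence was regression-normalized. Binding z-scores use the random background probes as reference.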
# [2] = system: LXRa:RXRa (NR concentration 270 nM, RXRa partner concentration 90 nM)
# Outline: as §1
# [3] = system: LXRa homodimer (NR concentration 270 nM)
# Outline: as §1
# [4] = system: LXRb:RXRa (NR concentration 270 nM, RXRa partner concentration 90 nM)
# Outline: as §1
# [5] = system: LXRb homodimer (NR concentration 270 nM)
# Outline: as §1
# [6] = system: PPARa:RXRa (NR concentration 270 nM, RXRa partner concentration 90 nM)
# Outline: as §1
# [7] = system: PPARg:RXRa (NR concentration 180 nM, RXRa partner concentration 90 nM)
# Outline: as §1
# [8] = system: PPARg:RXRa 270nM:90nM, anti-RXR (NR concentration 270 nM, RXRa partner concentration 90 nM)
# Outline: as §1
# [9] = system: PPARg:RXRa 30nM:10nM, anti-RXR (NR concentration 30 nM, RXRa partner concentration 10 nM)
# Outline: as §1
# [10] = system: PPARg:RXRa 90nM:30nM, anti-RXR (NR concentration 90 nM, RXRa partner concentration 30 nM)
# Outline: as §1
Sequence,PBM binding z-score [1],PBM binding z-score [2],PBM binding z-score [3],PBM binding z-score [4],PBM binding z-score [5],PBM binding z-score [6],PBM binding z-score [7],PBM binding z-score [8],PBM binding z-score [9],PBM binding z-score [10]
CCTATTACTTGACCATAAGGGCAACCGAAGCTCG,1.19,0.716,0.834,1.06,1.31,0.711,0.8,0.339,0.281,0.247
CTCGAAAGGTCGGTTGAGGTGAGTATGCGGATAA,2.51,1.72,-0.105,1.27,-0.0928,2.67,0.178,1.24,0.131,0.771
AGACCAAGGTGATCGTGAGGTCGTTGATACTAAC,1.27,0.891,0.368,0.98,-0.813,1.58,0.415,0.494,0.11,0.313
AGAATGAGCTTAAGATCAGGGAAACAGAATACAT,-0.576,-0.745,-0.372,-0.637,-0.597,-0.434,0.541,-0.0832,0.137,0.036
CAAACTAGGTAACAGAGGTCAAAGTCCGTGCGTA,5.29,6.1,7.34,5.38,1.74,5.84,6.67,6.35,3.97,5.74
TCATATACGTAAAGGTGAAAGTCGAACGATATGA,0.717,1.21,-0.0647,1.44,0.339,2.63,1.64,2.52,3.86,3.15
TCAGACAGGTGAAGGTAATTCAGGTACGCAGTCG,1.15,1.22,-0.0461,1.11,0.0602,1.41,0.743,2.25,3.9,3.02
CAAACTAGGTCACAGAGGTCAAAGTGCGTGCGTA,7.35,6.76,7.05,6.54,2.29,6.71,10.1,8.21,6.64,8.45
ATCTATAGGTAACCAAGTTCAGTGAATGCCGAAC,0.275,0.814,0.873,0.556,0.386,1.01,0.856,0.848,0.142,0.641
ATATGTAGGTTACATCCGGATCATTCAGGCTATG,0.642,3.17,0.493,1.65,0.498,3.35,5.19,4.14,1.64,3.4
TCTTATAGGTAAATGCTAGGTGAAAGTCCGATCT,1.33,1.6,0.477,1.11,0.669,1.27,0.531,2.5,3.79,3.41
CCTCGGAGGACAACAGGGGGTCAGAGCTGCCAGA,1.81,2.48,0.582,3.99,2.09,3.22,1.09,1.92,-0.264,1.13
TCATATCGGTAAACAGGTGAAAGTCCGTAAGTTA,0.957,0.857,0.341,0.799,0.0218,1.89,1.04,2.91,4.03,3.5
CGTCCAAGGTCATTGCTAGGTCAGTGAAAGCATT,6.96,5.75,3.09,4.57,1.37,5.32,3.8,5.08,1.55,3.62
ATCTCTAGGTAAAGCTCAGTGAAAGATCGATAGA,0.281,0.0459,-0.107,-0.256,0.358,0.297,0.103,0.333,0.3,0.095
ACTAGCAGGCCAGGGGTCACTCAAGATTAGTCCG,4.12,3.93,0.488,4.47,0.258,5.04,6.84,6.37,4.58,6.76
CAAACTAGGTCAAGAGGTGAAAGTCCGCTTCCCG,5.13,3.89,0.764,2.66,0.24,5.8,8.82,7.36,5.81,7.88
AGTCAGAGTTCAGGACGAGGTAACGTAAAGCACG,3.72,3.51,0.881,1.82,-0.0374,3.02,2.26,2.51,0.689,2.1
ATATGTAGGTTAGATGGGGTCATTCAGACTAGGC,4.98,5.67,3.54,4.97,1.56,5.11,5.98,5.22,2.6,4.55

Sequence,PBM binding z-score [1],PBM binding z-score [2],PBM binding z-score [3],PBM binding z-score [4],PBM binding z-score [5],PBM binding z-score [6],PBM binding z-score [7],PBM binding z-score [8],PBM binding z-score [9],PBM binding z-score [10]
ATCTCTAGGTAAAAGATCAGTGAATCCCGAGGAT,0.18,-0.223,0.0922,-0.31,0.167,2.45,4.48,5.32,4.13,5.66
TCTAGTTGGCCACGGAGGTCACACACGACGGGTA,2.71,2.79,1.39,3.2,0.0016,3.68,2.32,2.96,2.82,2.84
ATATGTAGGGTAAGGGTCATTCAGGTTGGTTCGC,4.75,4.47,2.94,4.47,3.06,6.52,11.9,10.3,11.2,12
TCGCCTAGGTCATTGGGCCAGTATAGTACGCATC,4.27,2.83,0.548,2.4,-0.239,3.61,3.1,3.57,2.21,2.73
ACTAGTTGGTCAGCTGAGGGCACACACAATTCGG,0.819,0.0659,0.172,0.183,-0.0227,0.606,0.887,0.572,0.27,0.385
TAGCCTAGGTCATTGGGCCAGTAAAGTACGCATC,4.37,3.38,0.448,2.29,0.0341,4,3.28,3.76,1.14,2.4
CCTGCTAGGTCATGGTCAGCTGATCTACAGTATG,4.51,2.68,-0.139,2.21,-0.492,3.96,3.02,3.1,0.862,2.09
AGAATGAGGTTATACGTAGATCAGGGCAGAAAGT,2.33,1.89,0.241,1.77,-0.0553,3.17,1.83,2.15,0.79,1.41
CGTCAAAGTTCAACTAAGGTAAAGTAAAGCACGC,6.88,6.38,3.13,4.16,2.1,5.3,4.8,5.57,2.59,4.36
CCTACTGGGCCACGAAAGGTCATTGTTTCAGTGA,3.44,5.19,5.22,4.29,0.43,4.61,4.26,4.79,1.73,4.24
TAGCCTAAGTCAGATCGGGCCAGTATACGCTATA,0.0829,-0.914,-0.748,-0.879,-0.805,-0.43,0.157,-0.628,-0.321,-0.556
CCTACTGGGCCAGCAGGTCATTGATATCAACGTT,0.852,0.958,0.496,1.21,-0.78,2.51,2.26,2.84,1.09,2.63
CCGACTGGGGCAAAGGTTACCCTACTCAGTACGA,1.55,1.36,0.204,1.69,-1.04,4.95,10.4,8.13,8.18,9.15
CAAACTATGTCACGAAAGGTCAAAGTCGAATGAC,5.77,6.78,6.81,6.18,2.79,6.44,6.17,5.88,3.01,4.94
CCGACTGGGGCATAAGGTTACCACAAGCCAGCCC,0.502,1.28,-0.388,0.812,-0.551,2.07,2.44,3.27,0.735,2.92
AGAATGCGGTTACCAAAGATCAGGGAAACGCTTG,-0.546,1.96,-0.607,-0.204,-0.992,0.0564,0.562,0.104,-0.151,-0.17
ATCTCTAGGTAAAGATTGTTCAGTGAATGCAAAT,0.226,0.124,0.091,0.234,0.621,0.0998,0.137,0.495,0.342,0.381
TTACCAAGGTGAAAGCTCGTTGATGCACGCCTTG,0.225,-0.099,-0.701,-0.367,-1.12,1.29,0.87,1.43,0.448,0.792
CGCCAAAGTTCAACTAAGGTAACGTAAAGCACGC,5.71,6.43,4.61,4.35,2.19,5.16,4.03,5.02,1.67,3.91
